Reference: PubChem BioAssay (NCI)
About 79,000 compounds went through this panel and 15% of them were active in at least one assay; those are over-represented in the sample as a whole. Unmarked numbers belong to inactive results. The source made the active and inactive calls. No stated cut-off is given here; in the data, active means growth inhibition above about 70%; inactive means the rest.

Experiments:
[1] = NCI Yeast Anticancer Drug Screen. Data for the rad50 strain (AID 155);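 further: 0% = growth of vehicle-only cultures of the same strain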; settings: S. cerevisiae rad50 strain growth inhibition, active compounds read high
Method in brief: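 Inhibition values express reduced yeast growth in compound-treated cultures relative to vehicle-treated controls.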

[2] = NCI Yeast Anticancer Drug Screen. Data for the mec2-1 strain (AID 157); settings: S. cerevisiae mec2-1 strain, active compounds read high
Method in brief: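 Readout is yeast growth inhibition, normalised to vehicle-treated controls, in the mec2-1 strain exposed to compound.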

[3] = NCI Yeast Anticancer Drug Screen. Data for the sgs1 mgt1 strain (AID 161);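 further: 0% = growth of cultures given vehicle only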; settings: S. cerevisiae sgs1 mgt1 strain, active compounds read high
Method in brief: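 Growth of a repair-deficient yeast mutant was monitored after compound treatment and expressed as inhibition relative to vehicle-treated cultures.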

[4] = NCI Yeast Anticancer Drug Screen. Data for the cln2 rad14 strain (AID 165);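 further: 0% = growth equal to vehicle treated cultures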; settings: S. cerevisiae cln2 rad14 strain, active compounds read high
Method in brief: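 Relative to vehicle controls, growth inhibition of compound-treated cln2 rad14 yeast was recorded.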

[5] = NCI Yeast Anticancer Drug Screen. Data for the bub3 strain (AID 167); settings: S. cerevisiae bub3 mutant strain, active compounds read high
Method in brief: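 Steps: expose the mutant yeast strain to compound; grow alongside vehicle-treated cultures; measure growth; express inhibition against the vehicle cultures.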

[6] = NCI Yeast Anticancer Drug Screen. Data for the mlh1 rad18 strain (AID 175); settings: S. cerevisiae mlh1 rad18 strain growth inhibition, active compounds read high
Method in brief: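 Test agents were incubated with a yeast strain of defined genotype (DNA damage repair defect). Inhibition of growth was derived by comparison with vehicle-exposed cultures.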

[7] = at 5.0 µM (retest, dose inferred, filed as 0.5)
[8] = at 50.0 µM (retest, dose inferred, filed as 5.0)

Structure (SMILES) | growth inhibition [1, 7] | growth inhibition [1, 8] | growth inhibition ([1]; at 50.0 µM) | growth inhibition [2, 7] | growth inhibition [2, 8] | growth inhibition ([2]; at 50.0 µM) | growth inhibition [3, 7] | growth inhibition [3, 8] | growth inhibition ([3]; at 50.0 µM) | growth inhibition [4, 7] | growth inhibition [4, 8] | growth inhibition ([4]; at 50.0 µM) | growth inhibition [5, 7] | growth inhibition [5, 8] | growth inhibition ([5]; at 50.0 µM) | growth inhibition [6, 7] | growth inhibition [6, 8] | growth inhibition ([6]; at 50.0 µM)
CC1=CC(=O)CC(c2ccccc2)C1 (configuration not stated) | 43% | 98% (active) | 97.6% (active) | 30% | 99% (active) | 98.3% (active) | 22% | 99% (active) | 98.7% (active) | 11% | 97% (active) | 92.5% (active) | 31% | 99% (active) | 98.7% (active) | 55% | 99% (active) | 98.3% (active)
O=C(Nc1cccc2ccccc12)OCCCCCCl | -2% | 97% (active) | 97% (active) | -2% | 96% (active) | 97% (active) | 1% | 98% (active) | 97.1% (active) | -6% | 95% (active) | 95.5% (active) | -5% | 93% (active) | 97.2% (active) | -16% | 93% (active) | 97.4% (active)
CC(C)C(O)C(C)C | 5% | 1% | 83% (active) | 0% | -3% | -2.45% | -1% | 0% | 4.95% | 4% | -1% | 17.1% | 1% | -7% | 13.7% | 4% | 2% | 49.5%
C=C(CC)C[C@@H]1C[C@]2(C(=O)OC)c3[nH]c4ccccc4c3CCN2C1=O | -1% | 94% (active) | 52.5% | 0% | 85% (active) | 26.9% | 8% | 98% (active) | 58.4% | 15% | 77% (active) | 62.5% | 2% | 18% | 48.5% | 0% | 96% (active) | 82.5% (active)
CC(=O)N(C1=C(Cl)C(=O)c2ccccc2C1=O)c1ccc([N+](=O)[O-])cc1 | 98% (active) | 98% (active) | 99.2% (active) | 99% (active) | 99% (active) | 99.2% (active) | 98% (active) | 100% (active) | 99.5% (active) | 96% (active) | 97% (active) | 99.5% (active) | 99% (active) | 98% (active) | 98.6% (active) | 98% (active) | 99% (active) | 99% (active)
S=C1NC2=C(COC/C2=C\c2ccccc2Cl)C(c2ccccc2Cl)N1 (configuration not stated) | 94% (active) | 94% (active) | 76.9% (active) | 47% | 96% (active) | 81.5% (active) | 55% | 97% (active) | 79.2% (active) | 53% | 96% (active) | 76.8% (active) | 58% | 96% (active) | 82% (active) | 92% (active) | 94% (active) | 81.3% (active)
CCOC(CN(C)C(=O)Nc1ccc(Cl)c(Cl)c1)OCC | -31% | 52% | 63.7% | 2% | 61% | 32.7% | -15% | 56% | 58.6% | -17% | 45% | 67.8% | -26% | 71% (active) | 54.9% | -25% | 84% (active) | 38.7%
Cc1ccc2c(c1)SSc1ccc(C)cc1SS2 | 78% (active) | 92% (active) | 81% (active) | 42% | 94% (active) | 27.9% | 35% | 94% (active) | 75.7% (active) | 84% (active) | 91% (active) | 55.5% | 79% (active) | 93% (active) | 73.2% (active) | 66% | 93% (active) | 64.8%
Cc1cc(N2C(=O)CCSC2=S)c([N+](=O)[O-])cc1C | 32% | 99% (active) | 99.3% (active) | 7% | 99% (active) | 99.6% (active) | 60% | 99% (active) | 99.5% (active) | -5% | 98% (active) | 98.5% (active) | 14% | 99% (active) | 99.5% (active) | 65% | 99% (active) | 99.4% (active)
